EPAC1 agonist: qHTS for Agonist of cAMP-regulated guanine nucleotide exchange factor 3 (EPAC1): primary screen; Rap guanine nucleotide exchange factor 3 (Homo sapiens), O95398; EPAC1 agonist qHTS, biochemical assay; response scale: 100% = response to 6.5 mM cAMP; Potency, µM (top dose mostly 154 µM), usual class: activators; actives 0.073% (n = 360,000); AID 720707, 2013; note: nearly all actives have a fitted effect of over 60% in size
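Normalized to 6.5 mM cAMP, activity reflects EPAC1-catalysed release of BODIPY-GDP from Rap1B, followed kinetically over 30 min at 480 nm excitation, 540 nm emission. Reaction contained 100 nM EPAC1, 250 nM Rap1B-BODIPY-GDP, 50 uM GDP.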
EPAC1 antagonist: qHTS for Antagonist of cAMP-regulated guanine nucleotide exchange factor 3 (EPAC1): primary screen; Rap guanine nucleotide exchange factor 3 (Homo sapiens), O95398; actives 0.14% (n = 360,000); AID 720709, 2013; Potency, µM (highest dose often 115 µM), usual class: inhibitors; EPAC1 GEF assay, Rap1b-BODIPY-GDP exchange fluorescence; note: nearly all actives have a fitted effect of over 50% in size
EPAC2 agonist: qHTS for Agonist of cAMP-regulated guanine nucleotide exchange factor 4 (EPAC2): primary screen | AID 720711, 2013 | actives 0.079% (n = 360,000) | Rap guanine nucleotide exchange factor 4 (Homo sapiens), Q8WZA2 | EPAC2 activation, biochemical qHTS; response scale: 100% = 6.5 mM cAMP response | Potency, µM (highest dose often 154 µM), hits mostly activators; note: nearly all actives have a fitted effect of over 50% in size
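qHTS, titration series. 100 nM EPAC2 / 250 nM Rap1B-BODIPY-GDP / 50 uM GDP; RT; ex 480/em 540 nm, 5-min reads to 30 min. Norm. to 6.5 mM cAMP = activation.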
LDHA block: qHTS assay for inhibitors of human lactate dehydrogenase; L-lactate dehydrogenase A chain (Homo sapiens), P00338; purified LDHA, NADH/diaphorase-resazurin fluorescence; hits give low values; activity change, % (values are at about 110 or 230 µM); actives 0.15% (n = 480,000); in the data active = activity change below about -30%; inconclusive = mostly about -25% to -30%
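Resorufin fluorescence (ex540/em590), read at 0 and 20 min after diaphorase/resazurin addition, reports the NADH left after a 5 min room-temperature reaction of 2 nM human LDH5 with 0.06 mM NADH and 0.2 mM pyruvate.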
EPAC2 antag: qHTS for Antagonist of cAMP-regulated guanine nucleotide exchange factor 2 (EPAC2): primary screen | Rap guanine nucleotide exchange factor 4 (Homo sapiens), Q8WZA2 | EPAC2 GEF exchange of Rap1B-BODIPY-GDP, fluorescence | Potency, µM (top dose mostly 114 µM), most hits filed as inhibitors | actives 0.18% (n = 360,000) | AID 720708, 2013; note: nearly all actives have a fitted effect of over 45% in size
USP1 inh: Inhibitors of USP1/UAF1: Primary Screen; Ubiquitin carboxyl-terminal hydrolase 1 (Homo sapiens), O94782; recombinant USP1/UAF1, Ub-Rhodamine cleavage fluorescence; Potency, µM (highest dose often 57.1 µM), most hits filed as inhibitors; actives 0.23% (n = 390,000); AID 743255, 2014; note: nearly all actives have a fitted effect of over 60% in size
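USP1/UAF1 complex at 1 nM was preincubated with compound for 15 min at room temperature, then Ub-Rho substrate (150nM final) was added. Fluorescence (480/540 nm) was read kinetically, 6 reads every 60 seconds.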
A number is an active result; i = inactive; ? = inconclusive; nt = no result shown; ! = not active in a repeat. A selection: hits, their analogues and other compounds. The true share with any hit is near 0.56%. Unless noted, calls come from the whole dose curve; as a rule, active = well fitted curve in the direction sought with a large enough effect; inconclusive = small, poorly fitted or top-dose-only effect, or another doubt; inactive = no such curve, though single readings can be large; an effect the other way counts as inactive or inconclusive.

SMILES	EPAC1 agonist	EPAC1 antagonist	EPAC2 agonist	LDHA block	EPAC2 antag	USP1 inh
O=C(NCC1CCCO1)c1cc2nc(-c3ccco3)cc(C(F)(F)Cl)n2n1 (stereo unspecified)	i	i	i	i	i	i
CCCOc1cc2c(C#N)c(N3CCCC3)nc(N)c2c(N)n1	i	i	i	i	i	28µM
CCOc1cc(/C=C(\C#N)C(=O)Nc2cccc(C(=O)O)c2)cc(Br)c1OC(=O)c1ccc(OC)cc1	i	?	i	i	50µM	i
COc1ccc(CC(=O)NO)cc1	nt	nt	nt	i	nt	nt
O=c1c(/C=C(\O)c2ccc(F)cc2)nc2ccccc2n1-c1ccccc1	i	i	100µM	i	i	i
Cc1cc(C)cc(NC(=O)C(=O)NC(C)c2ccccc2)c1 (stereo unspecified)	nt	nt	nt	i	nt	i
CC1CN(C2CCN(S(=O)(=O)c3ccccc3)CC2)CC(C)O1 (stereo unspecified)	i	i	i	-32	i	i
COc1cc2c(C#N)c(N3CCN(c4ccccc4OC)CC3)nc(N)c2c(N)n1	i	i	i	i	i	i
CC(C)C(C)NC(=O)CSc1ccc2ccccc2n1 (stereo unspecified)	nt	nt	nt	-32	nt	nt
O=C(O)c1cccc(NC2=C(n3nnc4ccccc43)C(=O)c3ccccc3C2=O)c1	i	i	i	i	i	28.2µM
CNc1nc2c(c(=O)[nH]c(=O)n2C)n1CC(O)COc1ccc(Cl)cc1 (stereo unspecified)	nt	nt	nt	i	nt	nt
Cc1cc(CSc2ccc(Cl)cc2)ccc1N	i	i	i	i	16µM	i
Cc1[nH][nH]c(=O)c1C(c1c(C)[nH][nH]c1=O)c1cn(Cc2ccccc2Cl)c2ccccc12	i	?	i	i	i	28.2µM
O=C(c1ccccc1Br)N(Cc1ccc2[nH]ccc2c1)C1CC1	nt	nt	nt	i	nt	nt
O=C(CC1CCCC1)N(Cc1ccco1)C1CC1	nt	nt	nt	i	nt	nt
O=C(NCCCN1CCCCCC1)c1ccc2c(c1)sc1nc(-c3ccccc3)cn12	nt	nt	nt	i	nt	i
CCn1c(-n2nc(C)c(C)c2C)nc2c1c(=O)n(Cc1ccccc1)c(=O)n2C	nt	nt	nt	i	nt	nt
Cc1cccc(NC2=C/C(=N/S(=O)(=O)c3cccs3)c3ccccc3C2=O)c1	i	i	i	i	i	?
COc1ccccc1NC(=O)c1sc2nc(C)c(C(=O)Nc3ccc(C)cc3C)c(-c3ccc(C)o3)c2c1N	nt	nt	nt	i	nt	31.6µM
COc1ccccc1NC(C)C(=O)c1[nH]c(C)c(C(C)=O)c1C (stereo unspecified)	nt	nt	nt	i	nt	nt
CC1(C)N([O-])c2cc([N+](=O)[O-])ccc2[N+]1=O	i	70.8µM	i	i	?	25.1µM
O=C(OCc1noc(-c2ccco2)n1)c1cc(Br)c[nH]1	nt	nt	nt	i	nt	nt
CCCCn1c(NS(=O)(=O)c2ccccc2)c(S(=O)(=O)c2ccc(C)cc2)c2nc3ccccc3nc21	i	50µM	i	i	i	28µM
O=C(NCCc1ccccn1)c1ccc(Cl)cc1	nt	nt	nt	i	nt	nt
Cc1cc(C)c(C(=O)c2cccs2)c(C)c1	i	i	i	i	28µM	i
COCCOc1nc2c(c(=O)n(C)c(=O)n2C)n1C(C)c1ccccc1 (stereo unspecified)	nt	nt	nt	-36	nt	nt
N#CC1=C2SCN(C3CCCCC3)CN2C(=O)CC1c1c(F)cccc1Cl (stereo unspecified)	nt	nt	nt	i	nt	31.6µM
Cc1cccc(C)c1-n1cccc1/C=C1\SC(=S)N(c2cccc(C(=O)O)c2)C1=O	i	50µM	i	i	?	?
N#Cc1c(Cl)nc2c(c1C#N)CCC/C2=C\c1ccco1	nt	nt	nt	i	nt	nt
COc1cccc(CNC(=O)CNS(=O)(=O)c2ccc3nc(C)sc3c2)c1	nt	nt	nt	i	nt	i

Compound activity from PubChem.
